HCMV antiviral = blocks human cytomegalovirus replication. HFF cells, HCMV-luciferase reporter, 72 h; stronger effect = lower value. activity change, negative = inhibition, % at 57.5 µM. hit rate 4.5% among 410,000; in the data active means activity change below about -60%; inconclusive means no clear call, values can overlap the other calls; inactive means above about -39%; further: on the % scale 0 is the no-effect control and ±100 the full control effect
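Two-dose cell screen: HFF monolayers treated with compounds and infected with luciferase-expressing HCMV at 1 PFU/cell, 72 h at 37C, then lysed for luciferase measurement.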
Pf growth 48h = inhibits P. falciparum growth in the first generation, 48 h; P. falciparum luciferase growth in erythrocytes, 48 h; Potency, µM (titrated, usually from 28.7 µM), inactives show at the top dose activity change, negative = inhibition, most hits filed as inhibitors; hit rate 5.9% among 310,000; AID 504832; further: potency means the concentration at half of the fitted maximal effect; on the % scale 0 is the no-effect control and ±100 the full control effect
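Luciferase-expressing P. falciparum in infected erythrocytes (2% hematocrit, 0.1% parasitemia final) in RPMI 1640/0.5% Albumax were exposed to compound for 48 hours at 37 C, 5% CO2; growth read as luminescence.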
Shiga toxin inh = blocks Shiga toxin action in Vero cells. Vero cells, Shiga toxin protein synthesis inhibition reporter. inhibition, % at 38.7 µM. hit rate 9.2% among 290,000. AID 2315; in the data active means inhibition mostly above about 28%, no sharp cut-off; inactive means mostly below about 43%; further: 0% is about no effect
Cycloheximide cs = affects cycloheximide protein synthesis inhibition readout, counter-screen; AID 2314; cell reporter, cycloheximide protein synthesis inhibition counterscreen; max response, %; hit rate 12% among 300,000; in the data active means max response mostly above about 13%, no sharp cut-off; inactive means mostly below about 14%; further: read at 38.3 µM for the half of the compounds with a filed dose; 0% is about no effect
Pf growth 96h = P. falciparum growth inhibition at 96 hours; P. falciparum luciferase reporter growth, 96 h; Potency, µM (doses to about 28.7 µM), for inactives: at the highest dose activity change, negative = inhibition, hits mostly inhibitors; hit rate 6.9% among 320,000; further: potency means the concentration at half of the fitted maximal effect; on the % scale 0 is the no-effect control and ±100 the full control effect
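Readout is luminescence from an integrated firefly luciferase in P. falciparum. Red cells, 2% hematocrit and 0.05% parasitemia final, were cultured with compound through two parasite generations (96 hours) at 37 C, 5% CO2.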
* hit, by the source's call. Most compounds without a hit are left out; they make up all but 20% or so of the library. Unless noted, the call rests on the fitted dose curve; in most records, active means well fitted inhibition curve with a large enough effect; inconclusive means small, poorly fitted or top-dose-only effect, or another doubt; inactive means no such curve, though single readings can be large or run the other way.

Screening O=S(=O)(Nc1ccc(O)c2ccccc12)c1ccc(F)cc1 returned HCMV antiviral 26.0.
For Cc1ccc(N2C(=O)c3ccccc3C2C(=O)c2ccc(C)c(C)c2O)cc1 (stereo not drawn) the results were HCMV antiviral -12.9, Pf growth 48h inconclusive, Shiga toxin inh 30.8, Cycloheximide cs 18.2* and Pf growth 96h 5.22µM*.
CCOc1ccc(-c2cc(C(=O)N/N=C(\C)c3cccnc3)c3ccccc3n2)c(OCC)c1 was read as HCMV antiviral -35.7, Pf growth 48h 13.1µM*, Shiga toxin inh -11.4, Cycloheximide cs 7.0 and Pf growth 96h inconclusive.
O=C(O)c1cccc(-c2ccc(/C=N/Nc3ccc([N+](=O)[O-])cc3)o2)c1 was read as HCMV antiviral -16.8, Pf growth 48h -18.1%, Shiga toxin inh 53.7, Cycloheximide cs 17.5* and Pf growth 96h 3.8%.
`COC(=O)C1(C)NC(c2ccccc2C)C2C(=O)N(c3ccc(F)cc3)C(=O)C21` (stereo not drawn) gave HCMV antiviral -24.5, Pf growth 48h -16.3%, Shiga toxin inh -9.8, Cycloheximide cs -2.6 and Pf growth 96h 51.3%.
For CCNc1ccc(C(=O)OCC)cc1NC(=O)c1cccc(S(=O)(=O)N(C)c2ccccc2)c1 the results were HCMV antiviral -23.5, Pf growth 48h inconclusive, Shiga toxin inh -8.0, Cycloheximide cs 1.8 and Pf growth 96h 2.33µM*.
CCC(NC(=O)Nc1nnc(C(F)(F)F)s1)(C(F)(F)F)C(F)(F)F was read as HCMV antiviral -105.0*, Pf growth 48h 1.65µM*, Shiga toxin inh -8.0, Cycloheximide cs 0.6 and Pf growth 96h -43.7%.
Screening O=C(Cc1ccccc1)Nc1c(C(=O)N2CCN(c3ccc(F)cc3)CC2)oc2ccccc12 returned HCMV antiviral -20.6.
For COC(=O)c1sccc1NC(=O)c1cc(-c2ccc(C)cc2)nc2ccccc12 the results were HCMV antiviral 26.7, Pf growth 48h inconclusive, Shiga toxin inh 19.1, Cycloheximide cs -2.3 and Pf growth 96h 33.6%.
`CCOc1ccc(S(=O)(=O)Nc2cc3c(C(=O)OC)c(COC)oc3c3ccccc23)cc1` gave HCMV antiviral 18.6.
For CCOC(=O)N1CCC2(CC1)C(C#N)=C(N)Oc1n[nH]c(C)c12 the results were HCMV antiviral -9.4, Shiga toxin inh -12.5, Cycloheximide cs -3.1 and Pf growth 96h inconclusive.
Screening O=C(NCCc1ccccc1)N1CCCC(CNS(=O)(=O)Cc2ccccc2)C1 (stereo not drawn) returned HCMV antiviral -21.3, Pf growth 48h 2.4%, Shiga toxin inh 21.6, Cycloheximide cs 13.7* and Pf growth 96h 18.6%.
For O=C(CCN1C(=O)c2cccc3cccc(c23)C1=O)Nc1ccon1 the results were HCMV antiviral inconclusive, Pf growth 48h 41.4%, Shiga toxin inh -6.7, Cycloheximide cs 1.4 and Pf growth 96h -16.6%.
Cc1c(O)ccc(-c2n[nH]c(C(=O)O)c2-c2nc3ccccc3s2)c1O was read as HCMV antiviral -31.7, Pf growth 48h 46.5%, Shiga toxin inh 59.3*, Cycloheximide cs 23.5* and Pf growth 96h 63.6%.
COC(=O)c1ccc(NC(=S)Nc2ccc(O)cc2)cc1 was read as HCMV antiviral -23.7, Pf growth 48h 6.2%, Shiga toxin inh 14.0, Cycloheximide cs 4.8 and Pf growth 96h inconclusive.
Screening CCN(CC)CCNc1ccc(CO)c2oc3cc(Cl)ccc3c(=O)c12 returned HCMV antiviral -28.3.
`Cc1ccc(-c2csc(N3CCN(CCCn4c(-c5ccncc5)nc5ccccc54)CC3)n2)cc1` gave HCMV antiviral inconclusive, Pf growth 48h inconclusive, Shiga toxin inh 31.8, Cycloheximide cs 13.3 and Pf growth 96h 2.62µM*.
Screening CCCN1CCC(NC(=O)CC2C(=O)NCCN2Cc2ccccc2C)CC1 (stereo not drawn) returned Pf growth 48h 24.4%, Shiga toxin inh -5.1, Cycloheximide cs -1.3 and Pf growth 96h 10.4µM*.
For O=C(c1ccc(Cl)cc1)C1CCCN(Cc2ccc3ncccc3c2)C1 (stereo not drawn) the results were HCMV antiviral -75.3*, Pf growth 48h inconclusive, Shiga toxin inh -12.1, Cycloheximide cs -0.5 and Pf growth 96h 3.7%.
O=C(CCNC(=O)C1CCN(S(=O)(=O)c2ccc(F)cc2)CC1)NCc1ccccn1 was read as HCMV antiviral -28.2.
Screening COc1ccc(-c2oc3ccc(-c4cc(OC)c(OC)c(OC)c4)cc3c2C(=O)c2ccc(OC)nc2)cc1 returned HCMV antiviral -99.0*, Pf growth 48h inconclusive, Shiga toxin inh -7.0, Cycloheximide cs -1.6 and Pf growth 96h inconclusive.
Cn1cc(C(=O)O)c(-c2ccc3c(c2)OCCCO3)n1 was read as HCMV antiviral 47.7, Pf growth 48h 20.8%, Shiga toxin inh -4.6, Cycloheximide cs -4.3 and Pf growth 96h 32.3%.
For COc1ccc(N2CC(C(=O)Nc3cccc(C)n3)CC2=O)cc1 (stereo not drawn) the results were HCMV antiviral 21.9, Pf growth 48h 72.9%, Shiga toxin inh 5.2, Cycloheximide cs 0.6 and Pf growth 96h 26.3%.
For O=C(O)c1cccc(NS(=O)(=O)c2ccc(Cl)c(C(=O)Nc3cccc([N+](=O)[O-])c3)c2)c1 the results were HCMV antiviral 35.8.
Screening c1cncc(CNc2nc(-c3cccnc3)nc3ccccc23)c1 returned HCMV antiviral -12.3, Pf growth 48h inconclusive, Shiga toxin inh -9.6, Cycloheximide cs -3.7 and Pf growth 96h inconclusive.
For CC1(Cc2ccc(F)cc2)C(=O)Nc2ccc(-c3cccnc3)cc21 (stereo not drawn) the results were HCMV antiviral -64.3*.
Screening O=C(NC(=S)N(CCO)Cc1ccccc1)c1ccc(S(=O)(=O)N2CCCC2)cc1 returned HCMV antiviral -16.7, Pf growth 48h -3.9%, Shiga toxin inh -4.3, Cycloheximide cs -1.6 and Pf growth 96h 0.7%.
For NC(=O)Cn1cc(/C=N\NS(=O)(=O)c2ccc(Cl)cc2)c2ccccc21 the results were HCMV antiviral 2.2, Pf growth 48h 8.5%, Shiga toxin inh -8.6, Cycloheximide cs -1.5 and Pf growth 96h 27.2%.
`C=CCN(c1ccccc1)S(=O)(=O)c1cccc(C(=O)NC2CCN(Cc3ccccc3)CC2)c1` gave HCMV antiviral -64.6*, Pf growth 48h 10.4µM* and Pf growth 96h 11.7µM*.
For CSc1ccc(C2=CC(=O)C[C@H](c3ccc4c(c3)OCO4)C2)cc1 the results were HCMV antiviral -64.3*, Pf growth 48h 9.3% and Pf growth 96h 10.9%.
Screening O=C(O)CCC1COc2ccccc2O1 (stereo not drawn) returned HCMV antiviral 82.3, Pf growth 48h -2.3%, Shiga toxin inh -8.6 and Cycloheximide cs 0.5.
